Results on 61 molecules are retold here after PubChem BioAssay AID624297 (National Center for Advancing Translational Sciences (NCATS), 2012).

The campaign covered roughly 340,000 compounds. About 6,200 (1.8%) were called active. Where a call stands in place of a potency, no number is given. Inconclusive results (about 10%) are left out. The sample holds actives, similar compounds and a random draw of the others, so the mix is not that of the screen. Calls follow the shape of the dose curve; as a rule, active = well fitted activation curve with a large enough effect; inconclusive = small, poorly fitted or top-dose-only effect; inactive = no such curve, though single readings can be large or run the other way.
Potency is read from the fitted curve at half-maximal effect.

This experiment in a line: A quantitative high throughput screen for small molecules that induce DNA re-replication in SW480 colon adenocarcinoma cells. Also: nearly all actives have a fitted effect of over 55% in size. The note with it: Hoechst DNA content imaging, 48 h; series mostly up to 46.1 µM. In short, it runs like this:
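Quantitative HTS format with DMSO vehicle controls; 48 hr drug incubation at 37 C, then 40 min Hoechst staining and scanning imager measurement at 405 nm excitation.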
With `Cn1ccc(NC(=O)Nc2ccc(Cl)cc2)n1`, the Potency entry was “inactive”.

For the molecule `Cc1ccc(S(=O)(=O)NC[C@H]2O[C@@H](n3cnc4c(N)ncnc43)[C@H](O)[C@@H]2O)s1`, the Potency entry was “inactive”. Consider `CS(=O)(=O)Nc1ccccc1C(=O)OCC(=O)NC1CC1`, for which the Potency result is “inactive”. As for `CCOc1ccc2nc(NC(=O)c3cc([N+](=O)[O-])ccc3N3CCOCC3)sc2c1`, the Potency result was “inactive”. `CN1CCN(C(=O)c2ccc(-c3ccc(Br)cc3)o2)CC1`: the Potency entry was “inactive”. In the case of `Cc1csc(NC(=O)c2ccc(-c3ccc(Cl)cc3Cl)o2)n1`, the Potency is 13 µM (active). Turning to `C[C@H](NC(=O)OC(C)(C)C)c1nnc(SCC(=O)Nc2ccc(Br)cc2)o1`, the Potency result was “inactive”.

For the molecule `COc1ccc(C)cc1NC(=O)CSc1cccc[n+]1[O-]`, the Potency result was “inactive”.

For the molecule `CC1CCCN(C(=O)CN2C(=O)c3ccccc3S2(=O)=O)C1` (stereo unspecified), the Potency entry is “inactive”. On the same count and under the same terms, under `N#Cc1nc(-c2cccc3ccccc23)oc1N` stands “inactive”; under `CN1CCC(N(C)C(=O)c2ccc(Cl)c(S(=O)(=O)Nc3ccc(Cl)cc3)c2)CC1`, “inactive”. In the case of `CC(=O)Oc1ccc2c(c1)C(=O)c1ccccc1C2=O`, the Potency entry was “inactive”. As to `COc1ccc(-c2c(C)cc3oc(=O)cc(-c4ccccc4)c3c2C)cc1F`, the Potency result was “inactive”.

As to `O=C(CN1C(=O)/C(=C\c2ccccc2F)SC1=S)Nc1nc2ccccc2s1`, the Potency result was “inactive”.

For the molecule `O=C(NN=CC=Cc1ccccc1)C(O)C(O)C(=O)NN=CC=Cc1ccccc1` (stereo unspecified), the Potency result is “inactive”. The same measure, in the same setting: then `CCOC(=O)c1c(S(=O)(=O)Nc2ccc(CN3CCC(C)CC3)cc2)c(C)n(C)c1C`, with “inactive”; and `CCC(=O)Nc1ccc(C(=O)N2CCN(C(=O)c3ccco3)CC2)cc1`, with “inactive”.

Turning to `CC1CN(Cc2ccccc2)C(=S)NC1=O` (stereo unspecified), the Potency result is “inactive”. Still for that read-out and setting: then `CN(C)CCCn1c(N)c(C#N)c2nc(C#N)c(C#N)nc21`, with 16.4 µM (active); and `CCn1c(C(O)c2cc(OC)ccc2OC)nc2ccccc21` (stereo unspecified), with “inactive”. Turning to `COc1ccc(Nc2nnc(C)c3ccccc23)cc1`, the Potency result is “inactive”. With `COc1ccc(O)c(C=Nc2cc(C)on2)c1`, the Potency result was “inactive”. `O=C(Cc1ccc(NC(=O)C2CCCN(C(=O)C3CCCCC3)C2)cc1)Nc1cccc(C(=O)N2CCCCC2)c1` (stereo unspecified): the re-replication activation is 5.52% [at 9.22 µM] (inactive). Regarding `C=CCn1c(SCC(=O)NCC2CCCO2)nc2sc(C)c(C)c2c1=O` (stereo unspecified), the Potency result was “inactive”. The same measure, in the same setting: then `COc1cc(/C=N\NC(=O)c2nonc2N)c(OC)cc1Br`, with 0.291 µM (active); and `CC(C)CN1CC(C)C(=O)N(c2ccccc2)C1=S` (stereo unspecified), with “inactive”.

As to `Cc1[nH]c(=O)c(C(=O)/C=C/c2ccccc2)c2c1CCCC2`, the Potency was 20.6 µM (active).

As to `COc1ccc2c(c1OC)C(=O)OC2Nc1nc(-c2ccccc2)cs1` (stereo unspecified), the Potency is 6.51 µM (active). Still for that read-out and setting: then `Cn1cncc1COC(=O)c1ccc(Cl)cc1`, with “inactive”. Still for that read-out and setting: under `CCCCCCCCCCOC(=O)Cn1c(COc2cccc(OC)c2)[n+](C)c2ccccc21` stands “inactive”. Turning to `COc1ccc(CCN2CC(C(=O)OCC(=O)NCc3ccccc3Cl)CC2=O)cc1OC` (stereo unspecified), the Potency entry was “inactive”.

With `CN1CCN(/N=C/c2ccc(-c3ccc([N+](=O)[O-])cc3)o2)CC1`, the Potency entry is “inactive”. On the same count and under the same terms, under `CC(C)C(NC(=O)c1c(F)cccc1F)C(=O)NNC(=O)c1ccccc1` (stereo unspecified) stands “inactive”. Same read-out and setting: under `O=C(c1cccc(S(=O)(=O)N2CCCCCC2)c1)N1CCN(Cc2ccccc2)CC1` stands “inactive”.

As to `CCCCCCc1cc2cc(-c3nnc(-c4ccccc4)o3)c(=O)oc2cc1O`, the Potency is 3.55 µM (active). Same read-out and setting: then `S=c1[nH]nc(-c2cccs2)n1/N=C/c1cccs1`, with “inactive”; and `CN(c1ccccc1)S(=O)(=O)c1ccc(Cl)c(C(=O)OCC(=O)NCc2ccco2)c1`, with “inactive”. Still for that read-out and setting: under `CC(=O)N(O)CCCCCNC(=O)CCC(=O)N(O)CCCCCNC(=O)CCC(=O)N(O)CCCCCNC(=O)CCC(=O)O` stands “inactive”; under `COc1ccc(CCNC(=O)COc2cc(C)cc3oc(=O)c(C)c(C)c23)cc1OC`, “inactive”; under `COc1ccccc1C(=O)OCC(=O)Nc1cccc(S(=O)(=O)NC2=NCCCCC2)c1`, “inactive”. The same measure, in the same setting: then `CC(C)Cn1c(N)c(C(=O)NCc2cccs2)c2nc3ccccc3nc21`, with 5.17 µM (active); and `Cc1cccc(NC(=O)c2cc([N+](=O)[O-])ccc2N2CCN(C)CC2)c1`, with “inactive”.

As for `O=C(COC(=O)Cc1ccc([N+](=O)[O-])cc1)NC1CCCCCC1`, the Potency entry was “inactive”. On to `CN(C)c1nc(Nc2ccc(Cl)c(Cl)c2)nc(N(C)C)n1`, for which the Potency was 23.1 µM (active). On to `N#CCc1c(C#N)c(N)nc(N2CCCC2)c1C#N`, for which the Potency was 14.6 µM (active). On the same count and under the same terms, then `NS(=O)(=O)c1cccc(NC(=O)COC(=O)c2cc([N+](=O)[O-])ccc2N2CCCC2)c1`, with “inactive”. The same measure, in the same setting: under `N=C1c2ccccc2-c2ccccc21` stands “inactive”; under `COc1ccc(CCNC(=O)COC(=O)Cc2ccccc2F)cc1`, “inactive”. Still for that read-out and setting: then `CC/C(=C\c1ccc(Cl)cc1)c1ccncc1`, with “inactive”; and `Cc1ccc(NC(=O)c2cc3ccccc3o2)cc1`, with “inactive”.

`CNC(=S)NNC(=O)c1oc2nc(-c3ccccc3)cc(-c3ccco3)c2c1N`: the Potency is 14.6 µM (active).

Take `COC(=O)c1ccccc1NC(=O)Cc1ccccc1OC`: the Potency result was “inactive”. On to `Cc1c(/C=N\NC(=O)c2cc3ccccc3o2)c2ccccc2n1C`, for which the Potency was 9.2 µM (active). As for `OCCNc1nc(Nc2ccc(Cl)c(Cl)c2)nc2ccccc12`, the Potency entry was “inactive”.

Regarding `CCCNC(=O)CSc1nc(Cc2ccccc2)nc2ccccc12`, the Potency is 9.2 µM (active). On the same count and under the same terms, then `CC(=O)c1cc(CN2CCC(C(=O)Nc3cccc(-c4cscn4)c3)CC2)cs1`, with “inactive”; and `O=C(Cc1ccc([N+](=O)[O-])cc1)NCCc1ccc2c(c1)OCO2`, with “inactive”. Same read-out and setting: under `COc1cc(/C=N/NC(=O)c2cc(-c3ccccc3C)nc3ccccc23)cc(OC)c1O` stands “inactive”; under `CCOc1cc(C(=O)N(Cc2ccccc2)c2ccc(C)cc2)ccc1OCC(=O)N1CCOCC1`, “inactive”.

In the case of `Nc1nnc2c(C(F)(F)F)nc3ccccc3n12`, the Potency result was “inactive”. As to `COc1cc(OC)cc(C(=O)NCC(=O)OCC(=O)NC(C)CCc2ccccc2)c1` (stereo unspecified), the Potency result was “inactive”.
